# Test results as given in PubChem BioAssay AID651650 (Sanford-Burnham Center for Chemical Genomics, 2012).
# Target: Neuropilin-1 (Homo sapiens) (UniProt O14786)
# Experiment: blockers of CendR peptide binding to NRP-1 – biochemical, FP and AlphaScreen panel, dose response (AID 651650)
# Conditions: NRP-1 b1b2 / RPARPAR peptide binding, FP or AlphaScreen; run 1, at 100 µM (top of the series)
# Sequence of Neuropilin-1 (Homo sapiens) (O14786 whole entry, looked up): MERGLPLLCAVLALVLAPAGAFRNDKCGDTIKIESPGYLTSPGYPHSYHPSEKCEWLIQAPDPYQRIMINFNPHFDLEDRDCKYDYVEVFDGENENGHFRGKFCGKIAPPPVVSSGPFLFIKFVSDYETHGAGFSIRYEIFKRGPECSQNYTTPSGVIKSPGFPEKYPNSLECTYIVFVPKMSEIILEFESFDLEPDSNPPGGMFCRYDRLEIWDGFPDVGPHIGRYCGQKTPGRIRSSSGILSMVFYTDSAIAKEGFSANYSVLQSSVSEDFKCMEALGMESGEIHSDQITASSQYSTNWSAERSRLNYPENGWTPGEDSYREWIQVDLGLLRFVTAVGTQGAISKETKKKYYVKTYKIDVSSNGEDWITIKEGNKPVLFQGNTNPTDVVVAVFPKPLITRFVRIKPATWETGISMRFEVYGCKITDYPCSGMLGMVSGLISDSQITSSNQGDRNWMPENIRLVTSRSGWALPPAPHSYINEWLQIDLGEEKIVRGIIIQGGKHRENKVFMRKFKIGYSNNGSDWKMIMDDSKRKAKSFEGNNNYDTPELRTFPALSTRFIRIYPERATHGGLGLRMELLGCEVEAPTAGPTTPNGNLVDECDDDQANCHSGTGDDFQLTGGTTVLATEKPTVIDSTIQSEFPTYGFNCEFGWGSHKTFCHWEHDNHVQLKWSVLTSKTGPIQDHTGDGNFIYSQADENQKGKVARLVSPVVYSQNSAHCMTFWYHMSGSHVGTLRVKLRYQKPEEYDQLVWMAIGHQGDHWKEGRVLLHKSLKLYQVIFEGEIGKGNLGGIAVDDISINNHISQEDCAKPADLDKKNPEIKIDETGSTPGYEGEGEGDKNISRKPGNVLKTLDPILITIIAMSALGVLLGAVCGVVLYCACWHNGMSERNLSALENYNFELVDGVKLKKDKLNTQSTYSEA
row,SMILES,inhibition
1,O=C(CSc1nnc(CNC(=O)C23CC4CC(CC(C4)C2)C3)n1-c1ccccc1)Nc1ccc(F)cc1,4.39%
2,Cc1cc2cc(CNC(=O)c3ccc(S(=O)(=O)N4CCOCC4)cc3)ccc2n1C,18.3%
3,Cc1cccc(NS(=O)(=O)c2cccs2)c1,44.9%
4,CC(=O)Nc1ccc(NC(=O)C2CC(=O)N=C(N)S2)cc1 (centres undefined),95.5%
5,Fc1cnc(N2CCOCC2)nc1N1CCOCC1,49%
6,CCOC(=O)Cc1ccc(NS(=O)(=O)c2ccc(SC)cc2)cc1,19.4%
7,COc1ccc(-c2cc(C)no2)cc1S(=O)(=O)NCc1cccc(C)c1,23.2%
8,C=CCN(CC=C)C(=O)C1CC(=O)N(c2ccc(Br)cc2)C1 (centres undefined),-4.22%
9,O=C(O)CSc1nnc(-c2ccc(Cl)cc2Cl)n1-c1ccc(Cl)cc1,74.1%
10,COc1ccc(-c2noc(CN(C(=O)c3ccc4c(c3)OCO4)C(C)C)n2)cc1,27.6%
11,COC(=O)Cc1ccc(NC(=S)NCCCO)cc1,49.7%
12,Cc1occc1C(=O)N1N=C(C2CC2)CC1(O)C(F)(F)F (centres undefined),35.3%
13,O=C(Nc1cc(C(F)(F)F)ccc1N1CCCC1)C1CC(=O)N(Cc2ccccc2)C1 (centres undefined),2.78%
14,CCCS(=O)(=O)N1CCC(Cc2ccc(OC)cc2)(C(=O)OCC)CC1,-57.8%
15,CCCNC(=S)Nc1cccc(C(F)(F)F)c1,-8.06%
16,O=C(O)c1ccccc1SCC(=O)N1CCCCC1,52.9%
17,O=C(Nc1ccc(F)cc1)c1cc(S(=O)(=O)Nc2ccc(F)cc2)cs1,2.95%
18,O=C(O)CCSc1nnc(COc2cccc3cccnc23)n1-c1ccccc1,52.3%
19,CC(C)(C)n1cnc2cc(NC(=O)c3ccccc3)ccc21,95.9%
20,CCN(CC)C(=O)C1CCCN(C(=O)Nc2ccc3nsnc3c2)C1 (centres undefined),21.5%

row,SMILES,inhibition
1,CCOC(=O)C(NC(=O)CC(C)C)(Nc1sc(C)c(CC)c1C#N)C(F)(F)F (centres undefined),-7.38%
2,CCOc1ccc(/C=C2/Sc3ccc(C(=O)NCC4CCCO4)cc3N(C)C2=O)cc1OC (centres undefined),77.7%
3,NC(=O)c1c(NC(=O)C(=O)N2CCOCC2)sc2c1CCCC2,16.2%
4,CC(Nc1ccc2ccccc2c1)C(=O)N/N=C/c1ccncc1 (centres undefined),45.8%
5,CCOC(=O)c1c2ccc(OCC(=O)NN)cc2n2ccccc12,-1.02%
6,Cc1ccc(C(=O)N/C(=C\c2ccc(-c3ccccc3[N+](=O)[O-])o2)C(=O)NCCCN2CCOCC2)cc1,13.2%
7,CC1(C)S[C@@H]2[C@H](NC(=O)COc3ccccc3)C(=O)N2C1C(=O)OCc1ccccc1 (some centres undefined),53.2%
8,O=C(O)c1ccc(C(=O)Nc2cccc3ccccc23)c(C(=O)O)c1,76.6%
9,CCN(c1ccccc1)S(=O)(=O)c1ccc(C(=O)N(CCCN(C)C)c2nc3cc4c(cc3s2)OCO4)cc1,72.6%
10,COc1ccncc1-c1csc(C(O)c2ccccc2)n1 (centres undefined),3.78%
11,CCc1ccccc1NC(=O)c1ccccc1N1C(=O)C2C3C=CC(C3)C2C1=O (centres undefined),21.3%
12,CCC1CCCCN1C(=S)Nc1ccc(OC(F)F)cc1 (centres undefined),69.3%
13,NS(=O)(=O)c1ccc(CNC(=S)NCc2ccc(F)cc2)cc1,42.3%
14,Cc1ccc(NC=C(S(=O)(=O)c2ccccc2)S(=O)(=O)c2ccccc2)cc1,-22.8%
15,CCCCn1nnnc1C(c1cc2ccccc2o1)N(C)Cc1ccc(Cl)c(Cl)c1 (centres undefined),104%
16,CCOC(=O)c1ccc2[nH]c(C)c(C)c2c1,-0.673%
17,O=C(CSc1nc2ccccc2n1Cc1ccccc1Cl)N/N=C/c1ccccc1C(=O)O,84.6%
18,COc1ccc(-c2csc(NC(CO)c3nc4ccccc4n3CCCO)n2)cc1 (centres undefined),41.5%
19,CC(C)(C)C(=O)c1cnc(Nc2ccccc2)s1,-10.5%
